The nature of assay [1]: ATG_ERE_CIS: Attagene CIS-FACTORIAL HepG2 Assay for Estrogen Response Element (ERE) (AID 2282940). To be noted: HepG2 ERE cis-reporter, Attagene RNA transcript; actives raise or lower the signal. The method, boiled down: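 Transient MRTU transfection of human HepG2; cis-element promoters; 24 h dosing; total RNA → RT (oligo dT) → PCR → 6-FAM primer extension → HpaI digest → CE fluorescence. Bidirectional fit, DMSO baseline.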

A short description of assay [2]: ATG_Ets_CIS: Attagene CIS-FACTORIAL HepG2 Assay for human Erythroblast Transformation Specific (ETS) (AID 2282941). The settings on record: HepG2 ETS cis-reporter transcription, actives raise or lower the signal. The method in brief: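 Human HepG2 hepatoma cells were transiently transfected with promoter-driven reporter constructs and treated for 24 hours. Reporter transcripts were quantified by RT-PCR with fluorescent primer extension; bidirectional curve fitting used DMSO as reference.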

Assay [3] addresses Hepatocyte nuclear factor 3-beta (Homo sapiens) (UniProt Q9Y261). Kind of assay: ATG_FoxA2_CIS: Attagene CIS-FACTORIAL HepG2 Assay for human Forkhead box A2 (FOXA2) (AID 2282942). The settings on record: HepG2 cis-reporter transcription factor activity, 24 h; actives raise or lower the signal. The method, boiled down: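 Measured: reporter mRNA induction or loss in HepG2 transiently carrying multiple cis-regulated reporter units, 24 h after dosing. Quantified by RT-PCR plus capillary electrophoresis, normalised to DMSO.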

The nature of assay [4]: ATG_FoxO_CIS: Attagene CIS-FACTORIAL HepG2 Assay for human Forkhead box O (FoxO) (AID 2282943). To be noted: HepG2 Attagene cis-reporter, FoxO element, mRNA; actives raise or lower the signal. The method, boiled down:
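HepG2 cells transiently transfected with cis-promoter-driven multiple reporter transcription units; 24 h after chemical dosing, reporter mRNA quantified by RT-PCR, fluorescent primer extension, HpaI digestion and capillary electrophoresis. Bidirectional fitting versus DMSO baseline.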

Assay [5] in a line: ATG_GATA_CIS: Attagene CIS-FACTORIAL HepG2 Assay for human GATA Binding Protein (AID 2282944). To be noted: HepG2 GATA cis-element reporter, Attagene multiplex mRNA; actives raise or lower the signal. The method, boiled down: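 Transient MRTU transfection, HepG2, 24 h compound exposure. Total RNA → oligo(dT) RT → PCR → 6-FAM primer extension → HpaI cut → CE. Bidirectional fit vs DMSO.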

The target in assay [6] is Bile acid receptor (Homo sapiens) (UniProt Q96RI1). Kind of assay: ATG_IR1_CIS: Attagene CIS-FACTORIAL HepG2 Assay for human Nuclear Receptor Subfamily 1 Group H Member 4 (NR1H4), IR1 submotif (AID 2282946). The settings on record: IR1 reporter transcription, actives raise or lower the signal. The method, boiled down: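 Transient MRTU transfection, HepG2; 24 h dosing; RNA → RT-PCR → 6-FAM primer extension → HpaI digest → capillary electrophoresis fluorescence. Gain/loss of signal fitted relative to DMSO.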

Assay [7] is described as follows: ATG_GRE_CIS: Attagene CIS-FACTORIAL HepG2 Assay for human Glucocorticoid Response Elements (GRE) (AID 2282947). To be noted: HepG2 GRE cis-reporter, Attagene multiplex mRNA; actives raise or lower the signal. The method in brief:
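Following 24 h chemical exposure of transiently transfected HepG2 cells, total RNA was reverse-transcribed and reporter cDNA amplified, fluorescently labelled and sized by capillary electrophoresis. Signal gain or loss was fitted relative to DMSO vehicle.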

Assay [8] can be described thus: ATG_ISRE_CIS: Attagene CIS-FACTORIAL HepG2 Assay for human Interferon Regulatory Factor 1 (IRF1) binding to an Interferon-Stimulated Response Element (ISRE) (AID 2282948). The settings on record: HepG2 ISRE cis-reporter (Attagene), mRNA transcription readout; actives raise or lower the signal. The method, boiled down: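 Cell-based cis-reporter assay; HepG2; 24 h exposure; reporter mRNA by RT-PCR plus capillary electrophoresis fluorescence; activity in either direction scored relative to DMSO.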

Assay [9] can be described thus: ATG_M_32_CIS: Attagene CIS-FACTORIAL HepG2 Assay for M32 Transcription Factor (Internal Marker) (AID 2282949).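 Note: background control marker of the multiplexed CIS panel rather than a real target.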 The settings on record: HepG2 Attagene cis-factorial M32 reporter, mRNA; actives raise or lower the signal. The method in brief: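 HepG2 cells transiently transfected with multiplexed cis-regulated reporter units, dosed 24 h. Reporter mRNA quantified by RT-PCR, 6-FAM labelling, HpaI digestion and capillary electrophoresis; bidirectional fit vs DMSO.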

Assay [10] is described as follows: ATG_GLI_CIS: Attagene CIS-FACTORIAL HepG2 Assay for human Zinc Finger Protein GLI1 (AID 2282945). To be noted: HepG2, Attagene cis-factorial reporter mRNA, GLI element; actives raise or lower the signal. The method, boiled down:
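HepG2 cells transiently transfected with cis-promoter multiplexed reporter units report endogenous transcription factor activity. After 24 h chemical exposure, reporter mRNA was quantified by RT-PCR, 6-FAM labelling, HpaI digestion and capillary electrophoresis, with bidirectional fitting against DMSO.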

A structure can be active in one record and inactive in another. The source made the active and inactive calls. Rule for the calls: active = hit-call score of the fitted dose curve at least 0.9, where 1 is the maximum; inactive = score below 0.9.

Usually AC50 stands for the concentration at which the activity in the assay is half-maximal.

Bile acid receptor (Homo sapiens), sequence (Q96RI1 whole entry, looked up): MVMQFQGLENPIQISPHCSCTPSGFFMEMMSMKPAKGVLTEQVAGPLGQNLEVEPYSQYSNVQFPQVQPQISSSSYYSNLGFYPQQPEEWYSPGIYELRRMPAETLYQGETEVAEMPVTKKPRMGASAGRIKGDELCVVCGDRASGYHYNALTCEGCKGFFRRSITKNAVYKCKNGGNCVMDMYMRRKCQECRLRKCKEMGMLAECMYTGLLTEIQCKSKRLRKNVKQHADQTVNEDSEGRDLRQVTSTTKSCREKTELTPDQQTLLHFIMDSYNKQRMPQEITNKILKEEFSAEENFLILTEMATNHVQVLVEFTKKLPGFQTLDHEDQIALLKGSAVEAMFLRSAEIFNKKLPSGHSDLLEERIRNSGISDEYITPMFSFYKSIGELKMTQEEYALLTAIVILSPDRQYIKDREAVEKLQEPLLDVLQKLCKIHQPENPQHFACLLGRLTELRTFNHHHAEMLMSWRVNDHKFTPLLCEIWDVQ
Hepatocyte nuclear factor 3-beta (Homo sapiens), sequence (Q9Y261 whole entry, looked up): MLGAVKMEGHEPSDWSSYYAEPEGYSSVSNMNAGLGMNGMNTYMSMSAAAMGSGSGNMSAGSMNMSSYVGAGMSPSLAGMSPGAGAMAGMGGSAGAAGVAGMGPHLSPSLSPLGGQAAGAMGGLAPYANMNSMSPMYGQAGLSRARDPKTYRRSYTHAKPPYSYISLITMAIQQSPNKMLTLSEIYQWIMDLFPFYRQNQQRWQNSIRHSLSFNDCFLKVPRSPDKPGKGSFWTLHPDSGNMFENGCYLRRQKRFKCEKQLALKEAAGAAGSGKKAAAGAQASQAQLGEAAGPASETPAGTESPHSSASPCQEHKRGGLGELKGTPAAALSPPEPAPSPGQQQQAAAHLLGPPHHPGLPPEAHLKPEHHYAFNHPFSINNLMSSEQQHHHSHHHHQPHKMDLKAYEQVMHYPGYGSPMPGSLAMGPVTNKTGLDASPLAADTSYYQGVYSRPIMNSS

Turning to `CCOP(=S)(OCC)SCCS(=O)(=O)CC`, the molecule was called inactive in assay [1], in assay [2], in [3], in assay [4], in [5] and in assay [6]. Moreover, the call in assay [7], in assay [8] and in assay [9] was inactive.

With `CC(=O)C(Cl)C(=O)N(C)C` (stereo not given), the outcome in [1], in assay [3], in [4], in assay [5], in assay [10] and in assay [8] was inactive. Also, in [9], the result was inactive. Besides, the AC50 in [2] is 100 µM (active).

As for `NNC(=S)NN`, the molecule was classed as inactive in assay [1], in assay [2], in assay [3], in assay [4], in [5] and in assay [10]. In addition, the outcome in assay [8] and in assay [9] was inactive.

`ClCCBr`: the call in [1], in assay [2], in assay [3], in assay [4], in assay [5] and in assay [10] was inactive. Moreover, the call in assay [8] and in assay [9] was inactive.

In the case of `CCNc1nc(NC(C)(C)C)nc(SC)n1`, the molecule was classed as inactive in assay [1], in assay [2], in assay [3], in assay [4], in assay [5] and in [6]. In addition, the result in [7] and in assay [9] was inactive. Besides, the AC50 in assay [8] is 100 µM (active).

Consider `C=CC#N`, for which the AC50 in assay [1] is 71.5 µM (active). Further, the molecule was called inactive in [2], in assay [3], in assay [4], in assay [5], in [10] and in assay [8]. The call in [9] was inactive.

For `C[C@H]1CCCC(=O)CCC/C=C/c2cc(O)cc(O)c2C(=O)O1`, the AC50 was 0.00291 µM (active) in [1], 7.35 µM (active) in assay [2], 10.3 µM (active) in assay [4] and 16.8 µM (active) in assay [8]. Further, the outcome in assay [3], in assay [5], in [10] and in assay [9] was inactive.

With `O=C(Cl)c1ccc(Cl)cc1`, the call in [1], in assay [2], in assay [3], in assay [4], in assay [5] and in [6] was inactive. In addition, the molecule was classed as inactive in assay [7], in assay [8] and in [9].

With `Cc1ccc(N)cc1Cl`, the molecule was classed as inactive in assay [1], in assay [2], in assay [3], in assay [4], in assay [5] and in [10]. Besides, the call in [8] and in [9] was inactive.

For the molecule `BrCCBr`, the call in [1], in assay [2], in assay [3], in assay [4], in [5] and in assay [10] was inactive. Further, the call in assay [8] and in assay [9] was inactive.

Take `Nc1ncc([N+](=O)[O-])s1`: the outcome in assay [1], in assay [2], in [3], in assay [4], in assay [5] and in assay [6] was inactive. In addition, the call in [7], in [8] and in assay [9] was inactive.

For the molecule `CCC[CH2][Sn]([CH2]CCC)([CH2]CCC)[O]C(=O)c1ccccc1`, the AC50 in [1] is 0.0334 µM (active). Also, the molecule was called inactive in assay [2], in [3], in [4], in assay [5], in assay [10] and in [8]. Moreover, in assay [9], the result was inactive.

`CCN(CC)C(=O)Cl`: the concentration at half-maximal activity (AC50) in [1] was 27.7 µM (active). Further, the result in assay [2], in assay [3], in assay [4], in assay [5], in assay [6] and in assay [7] was inactive. The molecule was classed as inactive in assay [8] and in assay [9].

On to `COP(=S)(OC)Oc1ccc(Sc2ccc(OP(=S)(OC)OC)cc2)cc1`, for which the result in assay [1], in [2], in assay [3], in assay [4], in [5] and in [10] was inactive. Besides, the result in assay [8] and in assay [9] was inactive.

Turning to `ClC(Cl)=C(Cl)C(Cl)=C(Cl)Cl`, the outcome in assay [1], in [2], in [3], in [5] and in assay [9] was inactive. For the same molecule, the AC50 in assay [4] is 180 µM (active); in [10], 158 µM (active); in assay [8] it was 100 µM (active).

Turning to `Nc1ccc(-c2ccc(N)c(Cl)c2)cc1Cl`, the AC50 in assay [1] was 3.86 µM (active). Also, the molecule was classed as inactive in [2], in assay [3], in assay [4], in assay [5], in [10] and in assay [8]. The outcome in [9] was inactive.

`CCC[CH2][Sn]([Cl])([Cl])[Cl]`: the call in assay [1], in assay [2], in assay [3], in assay [4], in assay [5] and in assay [6] was inactive. Further, the call in [8] and in [9] was inactive.

With `CC(C)(C)CC(C)(C)c1ccc(O)cc1`, the result in assay [2], in assay [3], in [4], in assay [5], in assay [6] and in assay [8] was inactive. Also, the outcome in [9] was inactive. Moreover, the AC50 was 16.3 µM (active) in assay [6] and 8.06 µM (active) in assay [8].

Take `O=C(O)Cc1ccccc1`: the result in assay [1], in assay [2], in [3], in [4], in [5] and in assay [6] was inactive. In addition, the outcome in assay [8] and in assay [9] was inactive.

In the case of `CCCCCCCCc1ccc(O)cc1`, the result in assay [2], in assay [3], in assay [4], in [5], in assay [10] and in [8] was inactive. In addition, the molecule was called inactive in assay [9].
